Results filed as inconclusive are left out. A call without a number means that no potency is given here. Activity calls are given as the source filed them. The call rests on the fitted dose curve; in most records, active means well fitted activation curve with a large enough effect in the repeat runs; inconclusive means weak or mixed curves; inactive means no such curve, though single readings can be large or run the other way.
biological target: Aryl hydrocarbon receptor (Homo sapiens) (UniProt P35869); assay: qHTS assay to identify small molecule that activate the aryl hydrocarbon receptor (AhR) signaling pathway (AID 743085); conditions: HepG2 AhR-luc (HG2L7.5c1), luciferase, 24 h; series mostly up to 70.3 µM; further: nearly all actives have a fitted effect of over 15% in size;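 on activation: HG2L7.5c1 human HepG2 liver cells with stably integrated DRE-driven firefly reporter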
Source text: U.S. Tox21 Program National Center for Advancing Translational Sciences [NCATS] NIH Chemical Genomics Center [NCGC] U.S. Environmental Protection Agency [EPA] National Institutes of Environmental Health Sciences [NIEHS] National Toxicology Program [NTP] U.S. Food and Drug Administration [FDA] Tox21 Assay overview: The Aryl hydrocarbon Receptor (AhR), a member of the family of basic helix-loop-helix transcription factors, is crucial to adaptive responses to environmental changes. AhR mediates cellular responses to environmental pollutants such as aromatic hydrocarbons through induction of phase I and II enzymes but also interacts with other nuclear receptor signaling pathways. A cell based HepG2-AhR-luc assay (HG2L7.5c1 cell line, developed by Dr. Michael S. Denison, University of California at Davis, was used to assess the activation of AhR. HepG2 (human hepatocellular carcinoma) cells were stably transfected with an Ah receptor-responsive firefly luciferase reporter gene plasmid containing 20 dioxin responsive elements and luciferase reporter gene. Increased luciferase activity can be used to identify the compounds that induce AhR activation.
Tox21 Assay Protocol Summary: 4000 cells in 5 uL/well were dispensed into white wall/solid bottom 1536-well plates using a Multidrop Combi (Thermo Fisher Scientific Inc., Waltham, MA) dispenser. After the assay plates were incubated at 37C for 5 h, 23 nL of compound or DMSO vehicle was transferred to the assay plates by a pintool station (Kalypsys, San Diego, CA). The plates were incubated at 37C for 24 hr. After 1 ul/well of CellTiter-Fluor reagent (Promega, Madison, WI) was added into the assay plates using a Flying Reagent Dispenser (FRD) (Aurora Discovery, CA), the assay plates were incubated at 37C for 30 min. The fluorescence intensity in the plates was measured using a ViewLux plate reader (PerkinElmer, Shelton, CT), followed by the addition of 4 uL of ONE-Glo Luciferase Assay reagent (Promega) using an FRD (Aurora Discovery). After the assay plates were incubated at room temperature for 30 min, luminescence intensity was measured using a ViewLux plate reader (Perkin Elmer).
Potency means the concentration at half of the fitted maximal effect.

Sequence of Aryl hydrocarbon receptor (Homo sapiens) (P35869 whole entry, looked up): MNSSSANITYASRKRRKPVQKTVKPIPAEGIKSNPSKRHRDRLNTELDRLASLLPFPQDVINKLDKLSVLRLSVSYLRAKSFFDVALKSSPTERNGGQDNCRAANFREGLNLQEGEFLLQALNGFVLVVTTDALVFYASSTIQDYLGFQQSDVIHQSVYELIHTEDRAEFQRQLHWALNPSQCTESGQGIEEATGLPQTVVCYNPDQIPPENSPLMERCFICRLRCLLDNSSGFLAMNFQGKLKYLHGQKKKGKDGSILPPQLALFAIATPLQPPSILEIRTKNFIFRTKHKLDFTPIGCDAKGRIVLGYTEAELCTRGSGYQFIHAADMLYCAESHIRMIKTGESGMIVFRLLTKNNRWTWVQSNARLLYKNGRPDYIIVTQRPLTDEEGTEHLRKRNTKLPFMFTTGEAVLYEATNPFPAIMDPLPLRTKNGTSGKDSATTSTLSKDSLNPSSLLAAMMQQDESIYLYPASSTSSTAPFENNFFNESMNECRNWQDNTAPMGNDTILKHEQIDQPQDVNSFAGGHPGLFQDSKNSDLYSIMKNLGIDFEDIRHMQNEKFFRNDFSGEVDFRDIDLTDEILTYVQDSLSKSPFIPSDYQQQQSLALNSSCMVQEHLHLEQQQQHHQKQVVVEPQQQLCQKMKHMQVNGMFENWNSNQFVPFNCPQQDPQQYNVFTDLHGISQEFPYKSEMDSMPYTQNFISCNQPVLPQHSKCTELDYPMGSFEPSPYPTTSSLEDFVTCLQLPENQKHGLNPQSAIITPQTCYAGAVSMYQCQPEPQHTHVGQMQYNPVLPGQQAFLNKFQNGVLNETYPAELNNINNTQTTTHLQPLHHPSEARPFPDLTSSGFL

| SMILES | Potency |
| --- | --- |
| Cc1cccc(S(=O)(=O)O)c1C | inactive |
| ON=C1CCCC1 | inactive |
| Cc1ccc(O)c(C(C)(C)C)c1 | inactive |
| C[C@H]1[C@H]2CC[C@H]3[C@@H]4CC=C5C[C@@H](N(C)C)CC[C@]5(C)[C@H]4CC[C@]23CN1C | inactive |
| CCCCCCCCCCn1cc[n+](CCCCCCCCCC)c1C | inactive |
| CCCCc1oc2ccc(NS(C)(=O)=O)cc2c1C(=O)c1ccc(OCCCN(CCCC)CCCC)cc1 | inactive |
| CC1=NC(C)OC1C (stereo not given) | inactive |
| OCc1c[nH]c2ccccc12 | 5.14 µM (active) |
| CCCCN1C(=O)[C@@H]([C@H](O)C2CCCCC2)NC(=O)C12CCN(Cc1ccc(Oc3ccc(C(=O)O)cc3)cc1)CC2 | inactive |
| C[C@@H](NCCCc1cccc(C(F)(F)F)c1)c1cccc2ccccc12 | inactive |
| O=C(NO)C1(NS(=O)(=O)c2ccc(Oc3ccc(F)cc3)cc2)CCOCC1 | inactive |
| NC(=O)CC[C@@H]1NC(=O)[C@H](Cc2ccccc2)NC(=O)[C@H](Cc2ccc(O)cc2)NC(=O)CCSSC[C@@H](C(=O)N2CCC[C@H]2C(=O)N[C@@H](CCCN=C(N)N)C(=O)NCC(N)=O)NC(=O)[C@H](CC(N)=O)NC1=O | inactive |
| CCCC1O[C@@H]2C[C@H]3[C@@H]4CCC5=CC(=O)C=C[C@]5(C)[C@H]4[C@@H](O)C[C@]3(C)[C@]2(C(=O)CO)O1 (stereo not given in full) | inactive |
| CN(C)[C@@H]1C(=O)C(C(N)=O)=C(O)[C@@]2(O)C(=O)C3=C(O)c4c(O)ccc(Cl)c4[C@@H](O)[C@H]3C[C@@H]12 | inactive |
| Oc1ccc2cc(SSc3ccc4cc(O)ccc4c3)ccc2c1 | inactive |
| CCCC(=O)OC[C@@H](OC(=O)CCC)[C@@H](OC(=O)CCC)[C@H](Cn1c2nc(=O)[nH]c(=O)c-2nc2cc(C)c(C)cc21)OC(=O)CCC | inactive |
| O=c1cccccc1O | inactive |
| C=CC(=O)OCC(CO)(COC(=O)C=C)COC(=O)C=C | inactive |
| C=CC(=O)OCC(CO)(COCC(COC(=O)C=C)(COC(=O)C=C)COC(=O)C=C)COC(=O)C=C | inactive |
| Fc1ccc(C(c2ccc(F)cc2)N2CCN(C/C=C/c3ccccc3)CC2)cc1 | inactive |

| SMILES | Potency |
| --- | --- |
| CCc1cc(Cc2cc(CC)cc(C(C)(C)C)c2O)c(O)c(C(C)(C)C)c1 | inactive |
| N=C1N=C(N)c2cc3ccccc3cc21 | 11.2 µM (active) |
| CSc1cnc(C)cn1 | inactive |
| On1ccccc1=S | inactive |
| c1ccc(CSCc2ccccc2)cc1 | inactive |
| CCCCCCOC(=O)c1ccc(O)cc1 | inactive |
| COc1c(C)c2c(c(O)c1C/C=C(\C)CCC(=O)O)C(=O)OC2 | inactive |
| CCOC(=O)O[C@]1(C(=O)OCCl)CC[C@H]2[C@@H]3CCC4=CC(=O)C=C[C@]4(C)[C@H]3[C@@H](O)C[C@@]21C | inactive |
| C/C=C(\C)C(=O)OCc1ccccc1 | inactive |
| COc1cc(/C=C/C(=O)O[C@H]2CC[C@]34C[C@]35CC[C@]3(C)[C@@H]([C@H](C)CCC=C(C)C)CC[C@@]3(C)[C@@H]5CC[C@H]4C2(C)C)ccc1O | inactive |
| Cc1nc(-c2ccc3c(c2)CCN(CCC2CCC(NC(=O)/C=C/c4ccc(F)cc4)CC2)CC3)no1 (stereo not given) | inactive |
| Cc1onc(-c2c(Cl)cccc2Cl)c1C(=O)N[C@@H]1C(=O)N2[C@@H]1SC(C)(C)[C@@H]2C(=O)O | inactive |
| CN(C)C(=O)C1(N2CCCCC2)CCN(CC[C@@]2(c3ccc(Cl)c(Cl)c3)CN(C(=O)c3ccccc3)CCO2)CC1 | inactive |
| CC[C@H](c1ccc(O)cc1)[C@@H](CC)c1ccc(O)cc1 | inactive |
| O=C(Nc1cccc([N+](=O)[O-])c1)c1cc2ccccc2cc1O | 2.43 µM (active) |
| CNC(=O)c1ccccc1 | inactive |
| CCOC(=O)c1nc(C(Cl)(Cl)Cl)n(-c2ccc(Cl)cc2Cl)n1 | inactive |
| CC(C)(C)CC(C)(C)c1ccc(OCCOCC[N+](C)(C)Cc2ccccc2)cc1 | inactive |
| Cc1cc(C2CCCCC2)n(O)c(=O)c1 | inactive |
| CC(C)(C)C(=O)OCOC(=O)[C@@H]1N2C(=O)[C@@H](NC(=O)[C@H](N)c3ccccc3)[C@H]2SC1(C)C | inactive |

Reference: PubChem BioAssay (Tox21)
